Compound activity: PubChem, National Center for Advancing Translational Sciences (NCATS)
Sampled rows, rich in hits. Any-hit rate of the full collection: about 3.7%.
PTHR1 agonist: qHTS for PTHR1 Agonists: Primary Screen; HEK293 GP2 PTHR1 cells, GloSensor cAMP luminescence, 1 h; 410,000 tested, 0.075% active; Potency, µM (doses to about 115 µM), hits mostly activators; further: nearly all actives have a fitted effect of over 55% in size
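HEK-293-derived GP2 cells expressing PTHR1 and a GloSensor cAMP reporter, 3,000/well, plated overnight, given luciferin plus IBMX (each 0.5 mM as added) for 1 h at 37 °C, then compound for 1 h at 37 °C. Luminescence was read after 15 min at room temperature.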
B2AR arrestin: qHTS assay of beta-arrestin-biased ligands of beta2-adrenergic receptor; Beta-2 adrenergic receptor (Homo sapiens), P07550; beta-arrestin recruitment to beta2AR, cell-based reporter; Potency, µM (series often up to 46.1 µM), hits mostly activators; 330,000 tested, 0.02% active; further: nearly all actives have a fitted effect of over 65% in size
DRD3 antagonist: qHTS of D3 Dopamine Receptor Antagonist: qHTS; D(3) dopamine receptor (Homo sapiens), P35462; max response, negative = inhibition, %; 360,000 tested, 2.5% active; D3R cells, DiscoveRx beta-arrestin luminescence, antagonist mode; stronger effect = lower value; AID 652054, 2013; in the data active means max response below about -50%; inconclusive means no clear call, values can overlap the other calls
Target sequence (P35462 whole entry, looked up): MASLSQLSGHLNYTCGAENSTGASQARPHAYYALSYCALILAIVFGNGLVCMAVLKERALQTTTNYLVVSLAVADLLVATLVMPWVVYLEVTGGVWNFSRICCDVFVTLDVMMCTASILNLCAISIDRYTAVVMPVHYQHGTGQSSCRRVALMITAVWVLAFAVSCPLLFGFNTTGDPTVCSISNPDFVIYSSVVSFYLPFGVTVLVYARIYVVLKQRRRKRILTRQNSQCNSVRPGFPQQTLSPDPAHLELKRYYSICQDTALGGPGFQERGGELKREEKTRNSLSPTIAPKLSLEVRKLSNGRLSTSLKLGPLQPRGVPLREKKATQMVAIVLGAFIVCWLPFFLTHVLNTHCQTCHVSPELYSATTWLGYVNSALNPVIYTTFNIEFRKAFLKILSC
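Cells expressing the human receptor were seeded at 1500 cells/well, incubated overnight at 37 degrees C in 5% CO2, then exposed to library compounds with dopamine controls for 90 minutes at 37 degrees C before luminescent detection.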
RGS4 inh: Inhibitors of Regulator of G Protein Signaling (RGS) 4: qHTS | Transcreener GDP fluorescence polarization, RGS4-accelerated GTP hydrolysis | Potency, µM (highest dose often 114 µM), most hits filed as inhibitors | 390,000 tested, 0.039% active; further: nearly all actives have a fitted effect of over 75% in size
Target sequence (P49798 whole entry, looked up): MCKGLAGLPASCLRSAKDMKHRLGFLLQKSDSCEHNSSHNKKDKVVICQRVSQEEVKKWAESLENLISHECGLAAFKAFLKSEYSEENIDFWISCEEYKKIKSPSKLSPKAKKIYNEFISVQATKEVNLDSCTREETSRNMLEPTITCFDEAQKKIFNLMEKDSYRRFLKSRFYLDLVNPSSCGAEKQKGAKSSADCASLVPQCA
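MLSMR compounds (23 nl, pin-transferred) preincubated 10 min at room temperature with a 500nM (2x) first reagent, then RGS4 at 900nM (2x) plus Transcreener GDP mix added; fluorescence polarization (620/688 nm) read before and after 90 min at 30 °C.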
BRCA1 expr act: qHTS Assay to Identify Small Molecule Activators of BRCA1 Expression; MCF7-BRCA1-FFLuc reporter, luminescence, 48 h; response scale: scaled: vehicle 0%, 10 µM genistein 100%; Potency, µM (series often up to 46.1 µM), hits mostly activators; 380,000 tested, 1.1% active; AID 624202, 2012; further: nearly all actives have a fitted effect of over 80% in size
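Luminescence from a BRCA1-driven firefly luciferase in MCF7 cells was read after 48 h compound exposure at 37 C. Data normalized against DMSO and a 10microM genistein activation control, then curve-fitted across the titration.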
D3 ag: qHTS of D3 Dopamine Receptor Agonist: qHTS. D(3) dopamine receptor (Homo sapiens), P35462. 410,000 tested, 0.58% active. D3R DiscoveRx beta-arrestin cells, luminescence, 90 min. max activation, %; in the data active means max activation above about 30%
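Agonist-mode cell screen: cells plated at 1500/well and incubated overnight at 37 °C, then exposed to library compounds for 90 min at 37 °C. Detection reagent was added for 30–60 min at room temperature, and luminescence was read.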
Of the large screens only hits and unclear results are named; the others gave an inactive call; ! = repeats disagree. Unless noted, the call rests on the fitted dose curve; in most records, active means well fitted curve in the direction sought with a large enough effect; inconclusive means small, poorly fitted or top-dose-only effect, or another doubt; inactive means no such curve, though single readings can be large; an effect the other way counts as inactive or inconclusive.

CCN1CCN(c2oc(-c3ccc(COc4ccc(OC)cc4)o3)nc2C#N)CC1	none (no result: B2AR arrestin, DRD3 antagonist, BRCA1 expr act)
C/C(=N\NC(=O)c1c[nH]c2ccccc12)c1ccccn1	DRD3 antagonist inconclusive
CCc1nnc(NC(=O)CSc2ccc(-c3ccc(-n4cccn4)cc3)nn2)s1	BRCA1 expr act 10µM
Cn1c(N)c(C(=O)Nc2ccc(-c3ccccc3)cc2)sc1=S	RGS4 inh inconclusive
CN(CC(=O)Nc1ccccc1Br)C(=O)c1cccn1C	none
CC(C)(C)OC(=O)NCCCCCc1cn([C@@H](CO)C(=O)NCCCCCCCCCCC(=O)N2CCN(C(=O)OC(C)(C)C)CC2)nn1	D3 ag 58
C=CCSC1=NNC(c2ccc(C(C)(C)C)cc2)=NN1	BRCA1 expr act 7.1µM
COc1ccccc1NC1=C(C)C(=O)CC1	none
COc1ccccc1N1CCN(CCCCN2C(=O)C3CCCCN3C2=O)CC1 (stereo not given)	DRD3 antagonist -77, RGS4 inh inconclusive
COCCCC1CCN(C(=O)c2cc(COc3cc(C)ccc3C)on2)CC1	BRCA1 expr act 3.16µM
Cc1ccc(C(=O)NCCN2C3=NC[C@H](C)N3C[C@H]2Cc2ccc(O)cc2)cc1Br	DRD3 antagonist -58.3
Cc1cccc(NC(=O)Cn2c(O)c(N=NC(=O)c3ccccc3O)c3ccccc32)c1	DRD3 antagonist -71
CCn1cnc2cc(NC(=O)c3cccs3)ccc21	BRCA1 expr act 13µM
Cc1cc(NC(=O)c2cccnc2)ccc1Br	BRCA1 expr act inconclusive
Cc1ccccc1-c1nnc(SCc2ccccc2)o1	BRCA1 expr act 10µM
N#Cc1ccccc1NC(=O)c1ccc2c(Cl)c3c(nc2c1)CCCC3	BRCA1 expr act 6.3µM
O=C1c2ccccc2S(=O)(=O)N1CC1CC(c2ccccc2)=NO1 (stereo not given)	BRCA1 expr act 11.2µM
CC(C)(C)Nc1nc(NN)nc(NC(C)(C)C)n1	DRD3 antagonist -80.0
O=C1Nc2cc(C(=O)NCCCN3CCCC3)ccc2S/C1=C/c1cccc(Cl)c1	DRD3 antagonist -59 (no result: B2AR arrestin, RGS4 inh)
Nn1c(CN2CCCCC2)nc2ccccc2c1=O	DRD3 antagonist -91
Cc1ccsc1/C=N/NC(=O)c1nnn(-c2nonc2N)c1C	none
CCOC(=O)c1cc(-c2ccc(F)cc2)n(CC(=O)NC2CCCCCC2)c1C	none (no result: B2AR arrestin, DRD3 antagonist, BRCA1 expr act)
CC(=O)c1oc2ccccc2c1N	none
OCCNCCCCOc1cccc(Br)c1	none
CCC(C)(C)NC(=O)C(c1ccc(OC)cc1)N(C(=O)CCC(=O)Nc1cc(C)on1)c1ccc2c(c1)OCCO2 (stereo not given)	none
OC(CNCc1ccco1)COc1ccccc1 (stereo not given)	DRD3 antagonist -55
CCc1ccc(NC(=O)C(=O)NCc2ccccn2)cc1	BRCA1 expr act 3.5µM
C[C@H](CCC(=O)OCc1cn(CC(=O)c2ccc(O)cc2)nn1)C1CC[C@H]2[C@@H]3CC[C@@H]4C[C@H](O)CC[C@]4(C)[C@H]3C[C@H](O)[C@]12C (stereo not given in full)	D3 ag 44 (no result: B2AR arrestin)
C=CCN1N=C(/C=C/c2ccc(OC)cc2)CCC1=O	BRCA1 expr act inconclusive
COc1ccc2nc3sc(C(=O)NCCN4CCc5ccccc5C4)cc3cc2c1	DRD3 antagonist -68
CS(=O)(=O)N1CCc2cc(C(=O)OCC(=O)c3ccccc3)ccc21	BRCA1 expr act 10µM
COc1ccc(CC(=O)NC2CC(=O)N(c3cccc(F)c3)C2)cc1 (stereo not given)	none (no result: B2AR arrestin, DRD3 antagonist, BRCA1 expr act)
CCn1c(SCC(=O)N/N=C/c2ccc(OC)c(OC)c2)nc2ccccc21	none
Cc1cc(C)nc(SCCCNCc2c(F)cccc2Cl)n1	none
CSc1ccc(OC2CCN(Cc3ccccc3)CC2)cc1	DRD3 antagonist -50.5
COc1ccc(C(CNC(=O)COc2ccccc2)N2CCCCC2)cc1 (stereo not given)	PTHR1 agonist inconclusive, DRD3 antagonist -115.8
CCOC(=O)C1CCCN(C(=O)CCc2nnc(-c3ccc(C(C)=O)s3)o2)C1 (stereo not given)	BRCA1 expr act 13µM
COc1cc(OC)cc(C(=O)NC(C(=O)Nc2ccc3c(c2)OCCO3)C(C)C)c1 (stereo not given)	none
CCn1c(C(=O)NCCCN2CCc3ccccc3C2)cc2sccc21	DRD3 antagonist -73
O=[N+]([O-])c1ccc2nc(NN=Cc3ccc(O)cc3)sc2c1	DRD3 antagonist -52 (no result: B2AR arrestin)
Cc1ccc2c(c1)C(=O)C(=O)N2Cc1ccc(F)cc1	DRD3 antagonist inconclusive, RGS4 inh inconclusive
Cn1c2ccccc2c(=O)c2cc(NCCCN3CCOCC3)ccc21	DRD3 antagonist inconclusive, BRCA1 expr act inconclusive
O=C1NC(=O)C(c2ccccc2[N+](=O)[O-])=C1Nc1ccc(O)c(Cl)c1	RGS4 inh 12µM!
COc1cc(C(=O)NCC(c2cccs2)N(C)C)cc(Cl)c1OC(C)C (stereo not given)	DRD3 antagonist -76
OC(COc1ccc(Cl)cc1)CN1CCCCC1 (stereo not given)	DRD3 antagonist -54.8
CSc1nc(NCc2ccccc2)c2c3c(sc2n1)CN(C)CC3	DRD3 antagonist -76
CCOC(=O)c1sc2nc(NC(=O)C(C)(C)C)sc2c1C	D3 ag 34
Clc1ccc(CN2CCC(c3nc4ccc(Cl)cc4[nH]3)CC2)cc1	DRD3 antagonist -73.8
Cc1ccc(Nc2cc(C)nc(-c3ccccc3)n2)cc1	BRCA1 expr act 3.16µM
Brc1cccc(OCCN2CCOCC2)c1	DRD3 antagonist inconclusive
CC1SCC(NC(=O)c2ccc(Cl)cc2)CS1 (stereo not given)	BRCA1 expr act 11µM
CCOC(=O)c1c(NC(C)=O)sc2c1CCN(Cc1ccccc1)C2	none
COC(=O)c1ccccc1NC(=O)Nc1c(C)n(C)n(-c2ccccc2)c1=O	none
COc1ccc(C(=O)NCCc2nnc3ccc(SCC(=O)N4CCOCC4)nn23)cc1	none
COC(=O)c1sc2cccc(F)c2c1S(=O)(=O)Nc1cc(OC)cc(OC)c1	none (no result: B2AR arrestin, DRD3 antagonist, BRCA1 expr act)
O=C(COc1ccc2ccccc2c1)N1CCCC1	BRCA1 expr act 11µM
CCC1CCCN1Cn1cnc2c([nH]c3ccccc32)c1=O (stereo not given)	none
